The values that follow come from ChEMBL document CHEMBL3988442, “University of Dundee, Small-Polar-MMV Screening Library” (2021).

Structures are written as SMILES. The campaign covered roughly 48,000 compounds. About 13,000 (27%) showed an effect of 50% or more. The list shows a part of the results.

The test system of the assay is Wolbachia pipientis. Description: Anti-Wolbachia Cell-Based Screen. Also on record: scale not given: in the data most compounds retested in dose-response had high values. The settings on record: 5 µM. In kind it is functional.
Regarding `Cc1ccc(-n2nnc(C(=O)NS(C)(=O)=O)c2C2CC2)cc1`, the “Percent Effect” value is -4.729%. On to `COc1ccc2cccc(CC(=O)NCc3n[nH]c(=O)[nH]3)c2c1`, for which the “Percent Effect” value is listed as 5.869%.

For the compound `CCOCCCNC(=O)CCSCc1csc(C)n1`, the “Percent Effect” value is listed as 4.852%. Next, `Cc1nc(C)c(CN2CCOC[C@H](Oc3ccc(S(C)(=O)=O)cc3)C2)s1`: -11.23%; `COCCNC(=O)Nc1ccc(C(=O)N2CCSCC2)cc1C`: -68.32%; `CC(=O)c1cc(CN2C[C@@H](N(C)C)[C@H](C(C)C)C2)cs1`: 13.8%.

With `Cc1nc(COCC2CNCc3nccn3C2)cs1` (configuration not stated), the “Percent Effect” value was 1.667%. Next, `N#Cc1cccc(C(=O)N2C[C@H]3CC[C@@H]2CN(C(=O)C2CCC2)C3)c1`: -9.215%. Next, `O=C(c1cccs1)N1CCC2(CC1)CCN(S(=O)(=O)C1CC1)CC2`: 97.11%; `c1cnn(CC2CN(CCc3ccncc3)CCO2)c1` (configuration not stated): 0.6004%. Next, `COCCC(=O)NCc1ccc(-c2ccccc2C(=O)O)nc1`: 88.43%; `Cc1cc(N(C)CC2COc3ccccc3O2)nc(C)n1` (configuration not stated): -50.37%; `O=C1OCCN1CCS(=O)(=O)c1cccc(Cl)c1`: -8.046%.

Consider `CSc1nccn1-c1cccc(C(=O)NCCN2CCS(=O)(=O)CC2)c1`, for which the “Percent Effect” value is on record as 100.7%. On to `CN1CCCN(C[C@@H]2CN(c3nc(C(N)=O)cs3)C[C@@H]2CO)CC1`, for which the “Percent Effect” value amounted to 120.2%. Consider `Cc1cccc(C(=O)N2CCCC(c3nccn3Cc3cscn3)C2)n1` (configuration not stated), for which the “Percent Effect” value is on record as 13.18%. As for `O=C(O)C(F)(F)F.O=S(=O)(C1CC1)N1CC[C@H](OCC2CC2)[C@@H]1Cc1cccnc1`, the “Percent Effect” value is -0.6171%. The same measure for `COCC(NC(=O)c1ccoc1)c1ccc(C)o1` (configuration not stated): -2.661%; for `CC1(c2ccccc2)CCC(=O)N(CCCN2CCOCC2)C1` (configuration not stated): 6.196%. The same measure for `Cc1nnc2n1CCN(C(=O)c1cnc(C3CC3)s1)C2`: 2.098%.

With `Br.COc1ccc(OCCc2cc(C3CCN(CC(C)C)C3)n[nH]2)cc1` (configuration not stated), the “Percent Effect” value was 140.6%. The same measure for `Cc1ccsc1C(=O)N1CCC(Nc2cccnc2)CC1`: 82.28%. For `CCOCc1ccc(NCc2cnc(N3CCN(C)CC3)nc2)cc1`, the “Percent Effect” value was 18.94%.

For `CCc1cnc(CN(C(C)=O)C2CCN(CC3(O)CCCCC3)C2)o1` (configuration not stated), the “Percent Effect” value is listed as 86.51%. The same measure for `O=C(Cc1cccnc1)N1CCC2(CCN(C3CCOC3)CC2)C1` (configuration not stated): 6.84%; for `O=C(NCCc1ccn(-c2ccccc2)n1)N1CCC1`: 5.708%; for `COCCN(CC(C)C)C(=O)c1cccc(Nc2cnccn2)c1`: 186.1%. Next, `CC(C)CCN(C(=O)c1cc2c([nH]c1=O)CCCC2=O)C1CC1`: -4.935%; `CCOC(=O)NC1CCCN(Cc2ccc(-n3cncn3)c(C)c2)C1` (configuration not stated): 8.303%. With `Cc1cccc(COc2ccc(C(C)NS(N)(=O)=O)cc2)c1` (configuration not stated), the “Percent Effect” value is 134.5%.

On to `CC(C)c1nc2n(n1)CC(NCc1nc(-c3ccsc3)no1)CC2` (configuration not stated), for which the “Percent Effect” value is given as -1.114%. Consider `Cc1ccc(OCC2CCCN(Cc3ccc(CO)o3)C2)cc1` (configuration not stated), for which the “Percent Effect” value is -15.89%.

Turning to `Cc1nnc(CCNC(=O)c2coc(CN3CCOCC3)c2)s1`, the “Percent Effect” value is on record as -3.668%.

As for `CCc1nsc(N2CCn3c(nnc3-c3ccccc3)C2)n1`, the “Percent Effect” value was -13.36%. The same measure for `O=C(c1cccc(-n2cccn2)c1)N1CCOC(CCO)C1` (configuration not stated): -0.5625%. In the case of `Cc1n[nH]c(C)c1Sc1ccccc1NC(=O)N1CCN(C)CC1`, the “Percent Effect” value was 1.27%. `CCOc1ccccc1N1CCN(c2nnc(C)o2)CC1`: the “Percent Effect” value is listed as 100.3%.

Turning to `O=C(NCCc1ccc2c(c1)OCO2)C1CCCN(Cc2ccco2)C1` (configuration not stated), the “Percent Effect” value is -5.327%. In the case of `O=C(NCc1cc[nH]n1)N1CCN(c2ncccn2)CC1`, the “Percent Effect” value came out at 105.7%. The same measure for `Cc1cc(NCc2nnc3n2CCCCC3)n2nc(C)c(C)c2n1`: -13.55%; for `CCSc1ccc(NC(=O)NC(C)c2ccncc2)cn1` (configuration not stated): 4.069%; for `COCC1CC2(CCN(Cc3nccn3C)CC2)CN1c1ncccn1.O=C(O)C(F)(F)F` (configuration not stated): -8.738%. As for `Cn1nc(Cn2cccc2)c2c1CN(Cc1ccoc1)C2.O=C(O)C(F)(F)F`, the “Percent Effect” value is on record as -1.566%. For `CCc1ccc(CCC(=O)N2CCC(=O)Nc3cccnc32)cc1`, the “Percent Effect” value is on record as -4.556%. As for `Cc1nc(CN2CCCC(CCc3ccccc3C(F)(F)F)C2)no1` (configuration not stated), the “Percent Effect” value is on record as -1.662%.

Take `Cc1ccc(CN2CCc3onc(C(=O)NCCN(C)C)c3C2)o1.O=C(O)C(F)(F)F.O=C(O)C(F)(F)F`: the “Percent Effect” value was 74.07%.

In the case of `CCOCCN1CCC(c2cncc(C)n2)CC1`, the “Percent Effect” value worked out at 133%. Next, `Cc1nccn1CCCN1CCCC(c2nccn2C)C1` (configuration not stated): 103.4%.

`Cc1n[nH]c(=O)c2c(NC(=O)CN3CCOCC3)oc(C)c12`: the “Percent Effect” value came to 3.045%.

Consider `COc1ccc2c(c1)c(-c1nc(N(C)C)ncc1CN)cn2C`, for which the “Percent Effect” value came to 69.63%. As for `CN1CCN(Cc2ccccc2Oc2nccc3occc23)CC1`, the “Percent Effect” value is 2.64%. The same measure for `CCn1c(CC2CCN(C(=O)c3cc(C(C)C)nn3C)CC2)n[nH]c1=O`: 0.9199%.
